# D2 antag = D2 dopamine receptor (human) antagonism; 340,000 tested, 2% active; HEK293 TREx D2 cells, calcium flux, dopamine EC80; inhibition, % at 10 µM; P14416; in the data active means inhibition above about 30%; inactive means below that, where a call was filed
# Target sequence (P14416 whole entry, looked up): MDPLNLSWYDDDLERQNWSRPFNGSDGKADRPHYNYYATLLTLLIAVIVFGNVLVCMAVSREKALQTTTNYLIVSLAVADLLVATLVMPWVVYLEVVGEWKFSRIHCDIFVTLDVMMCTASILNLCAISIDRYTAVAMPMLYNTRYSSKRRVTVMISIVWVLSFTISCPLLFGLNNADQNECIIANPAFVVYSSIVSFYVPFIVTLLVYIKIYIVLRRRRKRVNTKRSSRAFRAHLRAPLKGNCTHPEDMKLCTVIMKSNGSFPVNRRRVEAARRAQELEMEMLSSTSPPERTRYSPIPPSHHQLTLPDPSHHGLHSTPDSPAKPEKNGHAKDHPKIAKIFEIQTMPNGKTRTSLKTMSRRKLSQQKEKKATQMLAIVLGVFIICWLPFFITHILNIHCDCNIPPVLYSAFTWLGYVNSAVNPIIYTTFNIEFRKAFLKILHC
#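 HEK293 T-REx D2 cells, tet-induced, calcium dye no-wash. Cpd pintool add, 180 s kinetic, then EC80 DA, 180 s kinetic. Ca flux read.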
# D2 PAM-1 = D2 dopamine receptor (human) potentiation | AID 485347 | HEK293 T-REx D2, calcium flux, EC20 dopamine potentiation | potentiation, % at 10 µM | 340,000 tested, 0.34% active;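 active means potentiation over 3 SD above the plate norm, cut at about 30% in these data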
#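 Using a no-wash calcium dye in inducible, force-coupled HEK293 Trex cells expressing D2, we tracked fluorescence each second for 180 s after compound, then for 180 s after EC20 dopamine to detect augmented signalling.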
# D2 ag-1 = human D2 receptor agonism in beta-arrestin assay; P14416; DiscoveRx PathHunter D2 beta-arrestin, luminescence, 90 min; 100% = 57 uM dopamine signal; activation, % (concentration not given with the values); 360,000 tested, 0.084% active; AID 624465; in the data active means activation above about 40%; inconclusive means between about 15% and that limit
#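 DiscoveRx PathHunter D2 beta-arrestin cells (2,100/well) attached overnight, then compound-stimulated 90 min at 37 C in HBSS/10 mM HEPES/0.1% Tween-20 buffer; beta-galactosidase complementation read by luminescence after 1 h at ambient temperature. Dopamine 57 uM final (EC100) as control.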
# D2 PAM-2 = positive allosteric modulators of human D2 dopamine receptor; P14416; DiscoveRx D2 beta-arrestin cells, luminescence, 90 min; 100% = 57 uM dopamine signal; potentiation, % (concentration not given with the values); 360,000 tested, 0.23% active; in the data active means potentiation above about 50%; inconclusive means mostly about 30% to 49%
#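 D2 cells co-treated with compound plus 50 nM dopamine (EC20) for 90 min at 37 deg C to detect potentiation. Beta-arrestin recruitment was read as enzyme-fragment luminescence after 1 h at ambient temperature. Full response was set by 57 uM dopamine.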
# D2 ag-2 = D2 dopamine receptor (human) agonism; HEK293 T-REx D2 cells, calcium flux agonist mode; activation, % at 2 µM; P14416; 340,000 tested, 0.53% active; AID 485358;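 active means activation over 3 SD above normal in the single-dose calcium agonist read, cut at about 30% in these data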
#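 Agonism is scored from calcium flux in a force-coupled, inducible HEK293 cell line expressing D2, read kinetically for 180 s after compound addition against dopamine controls.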
# D3 ag = activates human D3 dopamine receptor beta-arrestin recruitment. shares compounds with D2 ag-2. DiscoveRx D3 beta-arrestin cells, luminescence, 90 min. Potency, µM (top dose mostly 76.9 µM), hits mostly activators. 2,300 tested, 4% active. AID 720506; further: nearly all actives have a fitted effect of over 70% in size
# D2 ag-3 = D2 receptor agonism, beta-arrestin counterscreen. shares compounds with D2 ag-2. DiscoveRx PathHunter D2 beta-arrestin, luminescence, 90 min; response scale: percent relative to full dopamine signal. Potency, µM (series often up to 76.9 µM), actives largely listed as activators. 2,300 tested, 5.9% active; further: nearly all actives have a fitted effect of over 70% in size
# Numbers stand for hits; . = inactive; ? = inconclusive; / = not tested or not shown. Most compounds without a hit are left out; they make up all but 2.4% or so of the library. Unless noted, the call rests on the fitted dose curve; in most records, active means well fitted activation curve with a large enough effect; inconclusive means small, poorly fitted or top-dose-only effect; inactive means flat fitted curve, though single readings scatter.
SMILES,D2 antag,D2 PAM-1,D2 ag-1,D2 PAM-2,D2 ag-2,D3 ag,D2 ag-3
CNC(=S)N(CCc1c(C)[nH]c2ccc(OC)cc12)Cc1cccnc1,.,.,.,.,.,.,.
CCOC(=O)N1CCN(CCCc2ccccc2)CC1,34,.,.,.,.,.,.
O=[N+]([O-])c1ccc(CN2CCN(c3ccccc3)CC2)o1,.,.,.,.,.,.,.
Cc1cccc(N2CCN(C(=O)CN3C(=O)COc4ccc(S(=O)(=O)N5CCCCCC5)cc43)CC2)c1C,/,.,/,/,.,/,/
Cc1ccc(CN2CCN(c3ncccn3)CC2)o1,86,.,?,?,85,.,?
c1nc(N2CCN(Cc3ccc4c(c3)OCO4)CC2)c2[nH]cnc2n1,/,/,.,81.5,/,.,2.82µM
O=C(c1ccco1)N1CCN(Cc2ccccc2F)CC1,80,.,75,.,78,?,?
Cc1c(NS(=O)(=O)c2cccc(C(=O)N3CCCC3)c2)c(=O)n(-c2ccccc2)n1C,/,/,.,.,/,/,/
Cc1nc2cccnc2n1C1CCN(S(=O)(=O)c2ccc(C(C)C)cc2)CC1,/,.,/,/,/,/,/
COc1ccc(N2CCN(CCCNS(=O)(=O)c3ccc4c(c3)oc(=O)n4C)CC2)cc1,.,.,.,.,.,.,.
CCOC(=O)c1c(NC(=O)CSc2cn(CCNC(=O)c3ccc(OC)cc3)c3ccccc23)sc2c1CCC2,/,.,/,/,.,/,/
Oc1ccc(Cl)cc1C=NCCc1ccccc1,.,.,.,.,43.4,?,.
Cc1cc(=O)[nH]c(N2CCN(Cc3ccccc3)CC2)n1,.,.,.,.,39.7,.,.
CCN(CC)S(=O)(=O)c1ccc2c(c1)c(=O)c(C(=O)N1CCN(c3ccc(OC)cc3)CC1)cn2C,/,.,/,/,.,/,/
O=C(c1ccco1)N1CCN(Cc2cccnc2)CC1,31,.,?,.,70,?,?
COc1ccc(-c2[nH]ncc2C(=O)NCc2cccc(Cl)c2)cc1,/,/,/,/,.,/,/
Cc1ccc(NC(=O)CN2C(=O)c3ccccc3C2=O)nc1,.,.,.,.,.,/,/
O=C(Cn1ncc2ccc(Cl)cc21)NCc1ccc(F)cc1,/,.,/,/,/,/,/
C/C(=N\NC(=O)c1c[nH]c2ccccc12)c1ccc(C)s1,.,.,.,.,.,/,/
Cn1c2ccccc2c(=O)c2c(=O)n(-c3ccccc3)c(C3CCCCC3)nc21,.,.,.,.,.,/,/
CCN(CC)CCNC(=O)c1sc2nc(C)cc(C)c2c1-n1cccc1,/,.,/,/,.,/,/
CCOc1ccc(C(=O)NC2CC3CCCC(C2)N3Cc2ccccc2)cc1 (stereo not drawn),/,/,.,.,/,/,/
Cn1nc(C(F)(F)F)c(C#N)c1N1CCN(c2ccccn2)CC1,.,.,.,.,.,.,.
O=C(O)Cc1sc(N/N=C\c2ccncc2)nc1-c1ccccc1,.,.,?,.,.,?,.
Cc1ccc(CNC(=O)c2cccc3c2C(=O)c2ccc(N4CCOCC4)cc2S3(=O)=O)cc1,.,.,.,.,.,.,.
SMILES,D2 antag,D2 PAM-1,D2 ag-1,D2 PAM-2,D2 ag-2,D3 ag,D2 ag-3
O=C(Nc1ccccc1C(F)(F)F)c1cc2ccccc2o1,47.4,.,.,.,.,.,.
CCC(=O)c1ccc(OCC(O)CN2CCN(c3ccc(F)cc3)CC2)cc1 (stereo not drawn),31,.,.,.,.,?,.
Cc1cc(CN2CCN(c3cccc(C)c3C)CC2)cs1,/,.,/,/,.,/,/
Fc1ccc(-c2nc(Nc3cccc(C(F)(F)F)c3)nc3c2COc2ccccc2-3)cc1,/,.,/,/,/,/,/
Cc1nn(-c2ccccc2)c(C)c1/C=C/C(=O)OC(C)C(=O)Nc1ncc(Cl)cc1Cl (stereo not drawn),.,.,.,.,30.4,.,.
CCN1C(=O)/C(=C/C=C2\N(CC)c3cc(S(=O)(=O)N(C)C)ccc3N2c2ccccc2)SC1=S,.,.,.,.,.,.,.
CCn1nc(C(=O)N2CCN(Cc3ccc4c(c3)OCO4)CC2)c2ccccc2c1=O,.,.,.,.,50,.,.
CN1CCN(CC(C)(C)NS(=O)(=O)c2ccc(Cl)cc2)CC1,.,.,.,.,.,/,/
c1ccc(CCN2CN(CCCN3CCOCC3)c3nc4ccccc4n3C2)cc1,.,.,.,.,55.7,.,.
O=C(NCCN1CCN(c2ccccc2Cl)CC1)Nc1ccccc1,52,.,.,.,67,.,.
COc1ccc(CNC(=O)Nc2cc(C)cc(C)c2)cc1,.,.,.,.,.,/,/
CC(C)OCC(O)CS(=O)(=O)Cc1ccccc1 (stereo not drawn),.,.,.,.,58,.,.
COc1ccccc1NC(=O)NCCCN1CCN(c2cccc(Cl)c2)CC1,63,.,.,.,49,.,.
Cc1ccc(S(=O)(=O)Nc2ccc3c(c2)nc(CCN2CCN(c4ccccn4)CC2)n3C)cc1,51,.,.,.,.,.,.
O=C1C=C(c2ccc3ccccc3c2)C[C@@H](c2ccc(Cl)cc2)C1,.,.,.,.,.,.,.
Cc1ccc(C)c(N2CCN(CCCNC(=O)CCn3c(=O)c4cccn4c4cccnc43)CC2)c1,.,.,.,.,.,/,/
CCN1CCN(c2cc3c(cc2F)c(=O)c(S(=O)(=O)c2cc(C)cc(C)c2)cn3CC)CC1,/,.,/,/,/,/,/
O=C(NCCCN1CCN(c2cccc(Cl)c2)CC1)C1CCC(=O)N1Cc1ccccc1Cl (stereo not drawn),40,.,.,.,50,.,?
CCOC(=O)Cc1csc(NC(=O)c2csc(C)c2)n1,.,.,.,.,61.4,.,.
CCCN(CCC)CC(O)Cn1cc(/C=C/C(=O)c2ccc(OC)cc2)c2ccccc21 (stereo not drawn),/,.,/,/,.,/,/
CCS(=O)(=O)N1CCc2cc(C(=O)Nc3ccc(Br)cc3F)ccc21,/,.,/,/,.,/,/
Cc1oc(-c2cccc(Cl)c2)nc1CN1CCC(C(=O)NCCCN2CC(C)CC(C)C2)CC1 (stereo not drawn),.,.,.,.,34.8,.,.

# Bioassay records: PubChem BioAssay, National Center for Advancing Translational Sciences (NCATS)
